Screening results as filed in PubChem BioAssay.
A selection: hits, their analogues and other compounds. The true share with any hit is near 27%.
CYP2C9 activ = human CYP2C9 activators, primary screen, biochemical, luminescence. AID 1024, 2008. activation factor at 5 µM. Cytochrome P450 2C9 (Homo sapiens), P11712. recombinant CYP2C9, luciferin-H conversion; stronger effect = higher value; factor 1 = untreated enzyme, 0 = blocked. 96,000 tested, 1.4% active;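 active = activation factor of 2 or more for CYP2C9 at a 5 µM dose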;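 note: 0 = sulfaphenazole-blocked wells and 1 = vehicle-only wells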
Target sequence (P11712 whole entry, looked up): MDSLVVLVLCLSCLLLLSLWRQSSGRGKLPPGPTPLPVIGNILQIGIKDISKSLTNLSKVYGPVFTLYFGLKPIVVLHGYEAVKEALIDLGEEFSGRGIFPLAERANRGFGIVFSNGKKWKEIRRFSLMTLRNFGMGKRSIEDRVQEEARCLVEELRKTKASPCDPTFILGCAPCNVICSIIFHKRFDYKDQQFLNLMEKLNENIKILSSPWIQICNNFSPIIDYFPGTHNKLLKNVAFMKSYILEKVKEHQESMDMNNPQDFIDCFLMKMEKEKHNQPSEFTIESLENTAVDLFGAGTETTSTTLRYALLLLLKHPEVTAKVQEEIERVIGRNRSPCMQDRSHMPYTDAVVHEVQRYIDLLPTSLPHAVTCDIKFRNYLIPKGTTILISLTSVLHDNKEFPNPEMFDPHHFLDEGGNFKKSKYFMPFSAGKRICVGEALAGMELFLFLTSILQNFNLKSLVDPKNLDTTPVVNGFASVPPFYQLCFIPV
CYP2C19 act = human CYP2C19 activators, primary screen, biochemical, luminescence; AID 1025, 2008; recombinant CYP2C19, luciferin-H EGE luminescence; stronger effect = higher value; 0 = fully inhibited enzyme, 1 = untreated enzyme; 96,000 tested, under 10 active; activation factor at 5 µM; Cytochrome P450 2C19 (Homo sapiens), P33261;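 active = activation factor of at least 2 at 5 µM in the primary screen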;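 note: 0 = wells with 2.5 mM tranylcypromine and 1 = vehicle-only wells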
sEH inhibitor = soluble epoxide hydrolase inhibitors, primary screen, biochemical, human sEH; Bifunctional epoxide hydrolase 2 (Homo sapiens), P34913; recombinant human sEH enzymatic activity assay; inhibition, % at 2 µM; 91,000 tested, 0.34% active; in the data active = inhibition above about 80%
sEH activator = soluble epoxide hydrolase activators, primary screen, biochemical, human sEH; activation, % at 2 µM; Bifunctional epoxide hydrolase 2 (Homo sapiens), P34913; 91,000 tested, 0.04% active; AID 717, 2007; purified human sEH enzymatic activity, activator screen; in the data active = activation above about 37%
CYP2C9 inhib = blockers of cytochrome P450 2C9 activity – biochemical, luminescence, ADME assay, primary screen; CYP2C9 Supersomes, luciferin-H conversion; AID 777, 2007; P11712; inhibition, % at 5 µM; 96,000 tested, 20% active;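 active = blocking of liver enzyme CYP2C9 beyond about 50% at 5 µM, limit read from the data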
CYP2C19 inhib = blockers of cytochrome P450 2C19 activity – biochemical, luminescence, ADME assay, primary screen; 96,000 tested, 21% active; P33261; AID 778, 2007; inhibition, % at 5 µM; CYP2C19 Supersomes, luciferin-H EGE luminescence, 30 min;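 active = CYP2C19 inhibition above a set limit at 5 µM in the primary screen, cut at about 50% in these data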;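 note: plate controls were negative control wells for no effect and 2.5 mM tranylcypromine positive control for full effect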
Numbers without * were called inactive; nt = no result given.

SMILES | CYP2C9 activ | CYP2C19 act | sEH inhibitor | sEH activator | CYP2C9 inhib | CYP2C19 inhib
COc1cc2cc3c(N)c(C(=O)Nc4sc(C)c(C)c4C#N)sc3nc2cc1OC | 0.8 | 1 | 2 | -4 | 18 | 4
CCCc1[nH]nc2c1C(Cc1ccccc1)C(C#N)=C(N)O2 (centres undefined) | 0.9 | 0.3 | -8 | 9 | 6 | 68*
CC(C)CCn1nnnc1C(c1ccccc1)N1CCN(C)CC1 (centres undefined) | 0.9 | 1 | nt | nt | 10 | -4
CCc1noc(C)c1C(=O)Nc1ncc(C)s1 | 0.7 | 0.5 | 0 | 3 | 33 | 47
CCOC(=O)c1c(C)oc2c1c(C=NCc1ccccn1)c(O)c1ccccc12 | 0.1 | 0.4 | nt | nt | 86* | 64*
Cc1ccc(C(=O)NCCCN2CCOCC2)o1 | nt | nt | -1 | 1 | nt | nt
CN(C)CCCNC(=O)c1ccc(CN(c2ccccc2)S(C)(=O)=O)cc1 | 0.4 | 0.8 | nt | nt | 64* | 21
OC(COc1ccc2cc(Br)ccc2c1)CN1CCOCC1 (centres undefined) | nt | nt | 4 | -2 | nt | nt
Cc1ccc(N(CC(=O)NC2CCCC2)C(=O)CCCC(=O)Nc2ccccn2)cc1C | 0.4 | 0.4 | nt | nt | 56* | 56*
CCN(c1ccc(NC(=O)CN2C(=O)NC3(CCOc4ccccc43)C2=O)cc1)C(C)C (centres undefined) | 0.4 | 0.7 | 8 | -5 | 59* | 27
CCn1nc(NC(=O)c2ccncc2)c2cc3cccc(C)c3nc21 | 0.6 | 0.6 | 15 | -14 | 37 | 41
Cc1ccc2c(n1)CC(C)(C)C/C2=N\O | nt | nt | 7 | -8 | nt | nt
Cc1ccc(NC(=O)c2cc(S(=O)(=O)N3CCCCC3)cs2)cc1 | 0.3 | 0.8 | 48 | -47 | 68* | 19
CCSc1nnc(-c2ccccc2NC(C)=O)c(=O)[nH]1 | 0.8 | 1.1 | -7 | 9 | 16 | -6
Cc1cccc(CSC2=NCCN2C(=O)c2ccco2)c1 | 1 | 0.6 | -6 | 4 | -2 | 42
O=C(c1cccc(F)c1)N1CCN=C1SCc1cccnc1 | 0.2 | 0.1 | -4 | 2 | 82* | 91*
Cc1ccc(C2=N/C(=C/N3CCOCC3)C(=O)O2)cc1 | 1.1 | 1.1 | -1 | 1 | -13 | -9
Cc1ccc(CNC(=O)CCNC(=O)Cn2ccc3ccccc3c2=O)o1 | 0.9 | 1 | nt | nt | 5 | -1
Cc1cc(C)nc(SCNC(=O)c2ccc(Cl)cc2)n1 | 1.6 | 0.1 | 12 | -14 | -63 | 91*
CC(C)(C)NC(=O)CSc1nc2ccccc2n1-c1ccccc1 | 0 | 0 | -18 | 16 | 100* | 99*
O=C(O)CN(Cc1ccccc1)S(=O)(=O)c1ccc(F)cc1 | 0.5 | 1.2 | 2 | 1 | 47 | -15
O=C(Nc1ccc2c(c1)OCO2)C1CCN(C(=O)c2cccs2)CC1 | 0.6 | 0.9 | nt | nt | 39 | 15
COc1ccc(-n2nnnc2-c2cccc(OC)c2)cc1 | 0.2 | 0 | -13 | 14 | 85* | 99*
Cc1ccc(N/C=C/C(=O)c2ccc(C)cc2)cc1 | 0.8 | 0.7 | 3 | -4 | 19 | 30
COc1ccc(-c2noc(CCC(=O)NC3CCN(Cc4ccccc4)CC3)n2)cc1 | 0.2 | 0.3 | -19 | 14 | 84* | 73*
SMILES | CYP2C9 activ | CYP2C19 act | sEH inhibitor | sEH activator | CYP2C9 inhib | CYP2C19 inhib
COc1cccc2cc(-c3nc(-c4cccs4)cs3)c(=O)oc12 | 0.2 | 0.6 | 5 | -5 | 83* | 43
CCOC(=O)N1CCN(C(=O)CSCC(=O)Nc2nc(-c3ccc(-c4ccccc4)cc3)cs2)CC1 | 0.6 | 0.7 | -1 | 2 | 44 | 34
C=CCSC1=C(C#N)C(c2ccccc2C)CC(=O)N1 (centres undefined) | 0.8 | 0.8 | -6 | 1 | 25 | 24
Cc1ccc(C(=O)NCc2cccs2)cc1S(=O)(=O)N1CCCCC1 | 0.4 | 0.6 | nt | nt | 56* | 38
CC1CCCN(Cc2cccc(Oc3ccccc3)c2)C1 (centres undefined) | 0.9 | 0.3 | -5 | 5 | 11 | 67*
CCOc1ccccc1NC1=C(Cl)C(=O)N(Cc2ccccc2)C1=O | 0.3 | 0.5 | 2 | 0 | 70* | 52*
C=CCn1c(SCc2cc(=O)n3ccsc3n2)nc2scc(C3CC3)c2c1=O | 0.6 | 0.9 | nt | nt | 45 | 7
O=S(=O)(NCc1cn2ccsc2n1)c1ccc(Oc2ccccc2)cc1 | 0.2 | 0.3 | -16 | 14 | 80* | 69*
O=C(NC1CCCCCC1)C1C2C=CC3(CN(Cc4cccnc4)C(=O)C13)O2 (centres undefined) | 0.9 | 1 | 9 | -8 | 6 | 3
Cc1noc(C)c1S(=O)(=O)N(C)CC(=O)Nc1ccc(F)cc1 | 0.6 | 0.7 | 15 | -17 | 36 | 26
CCOC(=O)N1CCN(C(=O)C2CCCN(S(=O)(=O)c3cccnc3)C2)CC1 (centres undefined) | 1 | 1.1 | nt | nt | -2 | -5
C=CCn1c(SCc2nc3c(c(=O)[nH]c(=O)n3CCCC)n2CCC)nnc1-c1ccccc1 | 0.2 | 0.6 | -20 | 20 | 84* | 44
COCCn1ccc(O)c(Cc2ccccc2)c1=O | 1 | 0.9 | -19 | 17 | -4 | 11
CCCC(=O)c1c(NC(C)C)cc(C)oc1=O | 2.2* | 0.9 | nt | nt | -122 | 8
Cc1nnc2c3cnn(-c4ccc(Cl)cc4)c3ncn12 | 1.1 | 0.9 | nt | nt | -9 | 9
CCCCNC(=O)c1ccccc1C(=O)NCCCC | 0.9 | 0.9 | 4 | 2 | 6 | 11
Cn1c(=O)[nH]c(=O)c2c1nc(N1CCOCC1)n2CCCSc1ncccn1 | 0.9 | 1.1 | -12 | 12 | 7 | -9
CCOC(=O)c1nn(-c2ccccc2)c(=O)c(C#N)c1C | 0.9 | 0.3 | -1 | 4 | 9 | 70*
COc1ccc(C2c3c(-c4ccccc4O)n[nH]c3C(=O)N2CCc2ccc(OC)c(OC)c2)cc1 (centres undefined) | 0 | 0.1 | nt | nt | 96* | 86*
CCOC(=O)CC(C#N)c1cn(C)c2ccccc12 (centres undefined) | 3.5* | 0.1 | 7 | -6 | -249 | 88*
CCN(CC)S(=O)(=O)c1ccc2c(c1)nc(SC(C)C(N)=O)n2-c1ccc(OC)cc1 (centres undefined) | 0.1 | 0.4 | 3 | -4 | 91* | 62*
Cc1c(-c2ccccc2)nc(N)c(C#N)c1-c1ccco1 | 0.5 | 0.3 | -8 | 7 | 45 | 69*
C=CCn1c(Cc2c[nH]c3ccccc23)n[nH]c1=S | 0.7 | 0.4 | 17 | -18 | 32 | 62*
Cc1c(C(=O)O)sc2nc3n(c(=O)c12)CCC(C)CC3 (centres undefined) | nt | nt | -5 | 6 | nt | nt
